Assay results taken from PubChem BioAssay (Tox21).
Where “and” joins values, the source holds several entries; their conditions need not be identical. Equal entries are not always repeated. Records with an inconclusive call do not appear. Where a call stands in place of a potency, no number is given. Some structures have more than one record in an assay (separate samples or runs), and their calls can disagree. Calls of active or inactive are those of the source. Unless noted, calls come from the whole dose curve; as a rule, active = well fitted curve in the direction sought with a large enough effect in the repeat runs; inconclusive = weak or mixed curves; inactive = no such curve, though single readings can be large; an effect the other way counts as inactive or inconclusive.

How the values were obtained:
[1] = qHTS assay to identify small molecule antagonists of the glucocorticoid receptor (GR) signaling pathway - cell viability counter screen (AID 720693); note: nearly all actives have a fitted effect of over 55% in size
[2] = qHTS assay for identifying genotoxic compounds that show differential cytotoxicity against isogenic chicken DT40 cell lines with known DNA damage response pathways - wild type cell line (AID 743012); note: nearly all actives have a fitted effect of over 60% in size; note: potency is the fitted concentration of half-maximal effect
Outline: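 Viability of DNA repair-proficient chicken DT40 cells was assessed by CellTiter-Glo luminescence following 40 h compound exposure at 37 C/5% CO2.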

[3] = qHTS assay for identifying genotoxic compounds that show differential cytotoxicity against isogenic chicken DT40 cell lines with known DNA damage response pathways - Rev3 mutant cell line (AID 743014); note: nearly all actives have a fitted effect of over 55% in size; note: potency is the fitted concentration of half-maximal effect
[4] = qHTS assay for identifying genotoxic compounds that show differential cytotoxicity against isogenic chicken DT40 cell lines with known DNA damage response pathways - Rad54/Ku70 mutant cell line (AID 743015); note: nearly all actives have a fitted effect of over 60% in size; note: potency is the fitted concentration of half-maximal effect
[5] = qHTS assay to identify small molecule antagonists of the androgen receptor (AR) signaling pathway - cell viability counter screen (AID 743033; note: nearly all actives have a fitted effect of over 45% in size)
[6] = qHTS assay to identify small molecule antagonists of the androgen receptor (AR) signaling pathway using the MDA cell line - cell viability counter screen (AID 743041; note: nearly all actives have a fitted effect of over 45% in size)
Outline: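 Using the breast carcinoma line MDA-kb2 AR-luc, test chemicals were co-incubated with R1881 for 16 h; CellTiter-Fluor reagent, added at 15.5 h, provided a fluorescence measure of live cells.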

[7] = molecular target: Androgen receptor (Homo sapiens) (UniProt P10275); experiment: qHTS assay to identify small molecule antagonists of the androgen receptor (AR) signaling pathway (AID 743035; active = well fitted inhibition curve with a large enough effect in the signal ratio in the repeat runs, not every such curve was filed as active; the % refers to the signal ratio)
Outline: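 Reporter HEK293 cells were exposed to compounds and R1881 overnight (16 h, 37C); beta-lactamase activity was then quantified by FRET fluorescence.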

[8] = molecular target: Androgen receptor (Homo sapiens) (UniProt P10275); experiment: qHTS assay to identify small molecule agonists of the androgen receptor (AR) signaling pathway (AID 743036; active = well fitted activation curve with a large enough effect in the signal ratio in the repeat runs, with a control signal flat, not every such curve was filed as active; the % refers to the signal ratio; note: potency is the fitted concentration of half-maximal effect)
Outline: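 HEK293 cells stably carrying a UAS-driven beta-lactamase reporter (GeneBLAzer AR-UAS-bla-GripTite) were plated at 2,000 cells/well, rested 4 h at 37C, then exposed to compounds in DMSO for 16 h. LiveBLAzer B/G FRET substrate was added for 2 h at room temperature; fluorescence read.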

[9] = molecular target: Androgen receptor (Homo sapiens) (UniProt P10275); experiment: qHTS assay to identify small molecule agonists of the androgen receptor (AR) signaling pathway using the MDA cell line (AID 743040; note: nearly all actives have a fitted effect of over 20% in size; note: potency is the fitted concentration of half-maximal effect)
Outline: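 Stable MMTV-luciferase reporter in MDA-kb2 cells; note the promoter carries GR as well as AR response elements. 16 h compound treatment, 37C, 0% CO2; ONE-Glo luminescence endpoint.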

[10] = molecular target: Androgen receptor (Homo sapiens) (UniProt P10275); experiment: qHTS assay to identify small molecule antagonists of the androgen receptor (AR) signaling pathway using the MDA cell line (AID 743042; note: nearly all actives have a fitted effect of over 55% in size)
Outline: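 Antagonist mode: compounds plus R1881 agonist added to MDA-kb2 AR-luc cells, incubated 16 h at 37C. Luciferase reporter luminescence quantified, with multiplexed CellTiter-Fluor readout for cell viability.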

Chain of Androgen receptor (Homo sapiens) (P10275 whole entry, looked up): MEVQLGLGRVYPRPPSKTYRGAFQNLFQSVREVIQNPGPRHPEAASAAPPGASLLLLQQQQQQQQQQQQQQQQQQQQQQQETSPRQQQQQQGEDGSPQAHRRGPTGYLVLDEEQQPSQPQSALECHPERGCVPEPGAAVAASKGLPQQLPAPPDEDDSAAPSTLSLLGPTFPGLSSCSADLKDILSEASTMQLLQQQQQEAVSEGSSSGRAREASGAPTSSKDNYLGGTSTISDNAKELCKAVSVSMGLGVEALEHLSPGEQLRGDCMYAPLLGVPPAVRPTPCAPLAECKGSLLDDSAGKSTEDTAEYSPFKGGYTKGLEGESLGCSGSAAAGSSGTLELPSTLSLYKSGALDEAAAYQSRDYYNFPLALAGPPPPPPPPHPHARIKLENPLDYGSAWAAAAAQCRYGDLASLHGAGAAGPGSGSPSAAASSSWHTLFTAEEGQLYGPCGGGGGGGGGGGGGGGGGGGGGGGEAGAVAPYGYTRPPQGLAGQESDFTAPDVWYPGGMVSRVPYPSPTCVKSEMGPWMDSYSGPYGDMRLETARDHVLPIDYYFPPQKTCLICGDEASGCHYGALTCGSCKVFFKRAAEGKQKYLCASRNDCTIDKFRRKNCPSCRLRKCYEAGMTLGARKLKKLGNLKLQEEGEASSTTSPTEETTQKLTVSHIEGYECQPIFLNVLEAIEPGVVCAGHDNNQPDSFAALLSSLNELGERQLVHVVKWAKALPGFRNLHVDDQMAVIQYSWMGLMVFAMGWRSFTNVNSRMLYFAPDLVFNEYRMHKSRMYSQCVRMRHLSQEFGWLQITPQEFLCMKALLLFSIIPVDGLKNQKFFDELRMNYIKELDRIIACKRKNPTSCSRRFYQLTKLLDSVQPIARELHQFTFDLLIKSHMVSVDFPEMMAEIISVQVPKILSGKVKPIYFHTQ

Brc1ccc(Br)c(Br)c1
outcome [1]: inactive
Potency [2]: inactive
Potency [3]: inactive
Potency [4]: inactive
outcome [5]: inactive
Potency [6]: inactive

CC(=O)OCCOC(C)=O
outcome [1]: inactive
Potency [2]: inactive
Potency [3]: inactive
Potency [4]: inactive
outcome [5]: inactive
Potency [6]: inactive

COc1cc(OC)c(C(=O)CCCN2CCCC2)c(OC)c1
outcome [1]: inactive
Potency [2]: inactive
Potency [3]: inactive and 21.7 µM (active)
Potency [4]: inactive
outcome [5]: inactive
outcome [7]: inactive
Potency [8]: inactive
Potency [9]: inactive
Potency [6]: inactive
outcome [10]: inactive

CC(=O)Oc1ccc(C)cc1
outcome [1]: inactive
Potency [2]: inactive
Potency [3]: inactive
Potency [4]: inactive
outcome [5]: inactive
outcome [7]: inactive
Potency [8]: inactive
Potency [9]: inactive
outcome [10]: inactive

C=C(C)[C@H]1CC=C(C)C(=O)C1
outcome [1]: inactive
Potency [2]: inactive
Potency [3]: inactive
Potency [4]: inactive
outcome [5]: inactive
Potency [6]: inactive

Cc1ccc2ncccc2c1
outcome [1]: inactive
Potency [2]: inactive
Potency [3]: inactive
Potency [4]: inactive
outcome [5]: inactive
Potency [6]: inactive

C=C(C)CNCC
outcome [1]: inactive
Potency [2]: inactive
Potency [3]: inactive
Potency [4]: inactive
outcome [5]: inactive
Potency [6]: inactive

O=C(O)Cn1c(=O)n(Cc2ccc(Br)cc2F)c(=O)c2ccc(Cl)cc21
outcome [1]: inactive
Potency [2]: inactive
Potency [3]: inactive
Potency [4]: inactive
outcome [5]: inactive
Potency [9]: inactive
Potency [6]: inactive
outcome [10]: inactive

CCCCCCCCCCCC(=O)OC
outcome [1]: inactive
Potency [2]: inactive
Potency [3]: inactive
Potency [4]: inactive
outcome [5]: inactive
Potency [6]: inactive

Cc1ccc([N+](=O)[O-])cc1S(=O)(=O)O
outcome [1]: inactive
Potency [2]: inactive
Potency [3]: inactive
Potency [4]: inactive
outcome [5]: inactive
outcome [7]: inactive
Potency [8]: inactive
Potency [9]: inactive
Potency [6]: inactive
outcome [10]: inactive

CC(CCO)CC(C)(C)C (configuration not stated)
outcome [1]: inactive
Potency [2]: inactive
Potency [3]: inactive
Potency [4]: inactive
outcome [5]: inactive
outcome [7]: inactive
Potency [8]: inactive
Potency [9]: inactive
outcome [10]: inactive

COC(=O)CCCC(=O)OC
outcome [1]: inactive
Potency [2]: inactive
Potency [3]: inactive
Potency [4]: inactive
outcome [5]: inactive
Potency [6]: inactive

CC(=O)c1ccc(O)cc1
outcome [1]: inactive
Potency [2]: inactive
Potency [3]: inactive
Potency [4]: inactive
outcome [5]: inactive
Potency [6]: inactive

c1ccc(Oc2ccccc2)cc1
outcome [1]: inactive
Potency [2]: inactive
Potency [3]: inactive
Potency [4]: inactive
outcome [5]: inactive
Potency [6]: inactive

CCOCCOCCOCCO
outcome [1]: inactive
Potency [2]: inactive
Potency [3]: inactive
Potency [4]: inactive
outcome [5]: inactive
Potency [6]: inactive

CC(=O)OC1CC(C)OC(C)O1 (configuration not stated)
outcome [1]: inactive
Potency [2]: inactive
Potency [3]: inactive
Potency [4]: inactive
outcome [5]: inactive
Potency [6]: inactive

CCCOC(=O)c1ccccc1
outcome [1]: inactive
Potency [2]: inactive
Potency [3]: inactive
Potency [4]: inactive
outcome [5]: inactive
Potency [6]: inactive

CN(C)c1ccc(Cc2ccc(N(C)C)cc2)cc1
outcome [1]: inactive
Potency [2]: 27.3 µM (active)
Potency [3]: 48.8 µM (active) and 27.3 µM (active)
Potency [4]: 61.4 µM (active) and 24.3 µM (active)
Potency [6]: inactive

CCOC(=O)n1ccn(C)c1=S
outcome [1]: inactive
Potency [2]: inactive
outcome [5]: inactive
Potency [6]: inactive

CC(C)(C)c1cc(Cc2cc(C(C)(C)C)c(O)c(C(C)(C)C)c2)cc(C(C)(C)C)c1O
outcome [1]: inactive
Potency [2]: inactive and 61.1 µM (active)
Potency [3]: 61.1 µM (active)
Potency [4]: inactive and 54.5 µM (active)
Potency [6]: inactive

C=Cc1ccc(C)cc1
outcome [1]: inactive
Potency [2]: inactive
Potency [3]: inactive
Potency [4]: inactive
outcome [5]: inactive
Potency [6]: inactive

OCc1ccccc1
outcome [1]: inactive
Potency [2]: inactive
Potency [3]: inactive
Potency [4]: inactive
outcome [7]: inactive
Potency [8]: inactive
Potency [9]: inactive
Potency [6]: inactive
outcome [10]: inactive

C[C@]12CCC(=O)C=C1CC[C@@H]1[C@@H]2[C@@H](O)C[C@@]2(C)[C@H]1CC[C@]2(O)C(=O)CO
outcome [1]: inactive
Potency [2]: inactive
Potency [3]: inactive
Potency [4]: inactive
outcome [7]: inactive
Potency [8]: 21.3 nM (active) and 27.8 nM (active)
Potency [9]: 119 nM (active) and 69.3 nM (active)
outcome [10]: inactive

CNC(=O)Oc1ccc2c(c1)[C@]1(C)CCN(C)[C@@H]1N2C
outcome [1]: inactive
Potency [2]: inactive
Potency [3]: inactive and 48.6 µM (active)
Potency [4]: inactive
Potency [6]: inactive

COc1ccc([N+](=O)[O-])cc1N
outcome [1]: inactive
Potency [2]: inactive
Potency [3]: inactive
Potency [4]: inactive and 54.5 µM (active)
outcome [5]: inactive
Potency [6]: inactive

CN1C(=O)CC[C@H]1c1cccnc1
outcome [1]: inactive
Potency [2]: inactive
Potency [3]: inactive
Potency [4]: inactive
outcome [5]: inactive
Potency [6]: inactive

O=C(OCC1CCC2OC2C1)C1CCC2OC2C1 (configuration not stated)
outcome [1]: inactive
Potency [3]: 10.1 µM (active) and 9.69 µM (active)
Potency [4]: inactive
Potency [6]: inactive

O=C1C(c2[nH]c3ccccc3c2O)=Nc2ccccc21
outcome [1]: inactive
Potency [2]: inactive
Potency [3]: inactive
Potency [4]: inactive
Potency [6]: inactive

CSc1ccc(Cl)cc1
outcome [1]: inactive
Potency [2]: inactive
Potency [3]: inactive
Potency [4]: inactive
outcome [7]: inactive
Potency [8]: inactive
Potency [9]: inactive
outcome [10]: inactive

CCO[Si](CCCN)(OCC)OCC
outcome [1]: inactive
Potency [2]: inactive
Potency [3]: inactive
Potency [4]: inactive
Potency [6]: inactive

Nc1ccc(Cl)c(N)c1
outcome [1]: inactive
Potency [2]: inactive
Potency [3]: inactive
outcome [5]: inactive
Potency [6]: inactive

CCCCCCCCCCO
outcome [1]: inactive
Potency [2]: inactive
Potency [3]: inactive
Potency [4]: inactive
Potency [6]: inactive

NCCNCCN
outcome [1]: inactive
Potency [2]: inactive
Potency [3]: inactive and 68.6 µM (active)
Potency [4]: inactive
Potency [6]: inactive

CCOCC(=O)O
outcome [1]: inactive
Potency [2]: inactive
Potency [3]: inactive
Potency [4]: inactive
Potency [6]: inactive

CCCCCCCO
outcome [1]: inactive
Potency [2]: inactive
Potency [3]: inactive
Potency [4]: inactive
Potency [6]: inactive

C=CCc1ccc(OC)c(OC)c1
outcome [1]: inactive
Potency [2]: inactive
Potency [3]: inactive
Potency [4]: inactive
Potency [6]: inactive

CC(C)(Oc1ccc(CCNC(=O)c2ccc(Cl)cc2)cc1)C(=O)O
outcome [1]: inactive
Potency [2]: inactive
Potency [3]: inactive
Potency [4]: inactive
Potency [6]: inactive

Cc1ccc(S(=O)(=O)N=C=O)cc1
outcome [1]: inactive
Potency [2]: inactive
Potency [3]: inactive
Potency [4]: inactive
outcome [5]: inactive
Potency [6]: inactive

CCCCCCCCCCN
outcome [1]: inactive
Potency [2]: inactive
Potency [3]: inactive
Potency [4]: inactive
Potency [6]: inactive

CN(C)c1ccc(O)c2c1C[C@H]1C[C@H]3[C@H](N(C)C)C(=O)C(C(N)=O)=C(O)[C@@]3(O)C(=O)C1=C2O
outcome [1]: inactive
Potency [2]: 21.1 µM (active) [middle of 4 runs]
Potency [3]: 26.6 µM (active) and 18.8 µM (active) and 13.7 µM (active)
Potency [4]: 23.7 µM (active) [middle of 4 runs]
Potency [6]: inactive

C[C@]12CC[C@@H]3c4ccc(O)cc4CC[C@H]3[C@@H]1C[C@@H](O)[C@@H]2O
outcome [1]: inactive
outcome [5]: inactive
Potency [6]: inactive

CC(=O)OCc1ccco1
outcome [1]: inactive
Potency [3]: 27.3 µM (active)
Potency [4]: inactive
outcome [5]: inactive
Potency [6]: inactive

COCCCN
outcome [1]: inactive
Potency [2]: inactive
Potency [3]: inactive
Potency [4]: inactive
Potency [6]: inactive

CC1(C)S[C@@H]2[C@H](NC(=O)COc3ccccc3)C(=O)N2[C@H]1C(=O)O
outcome [1]: inactive
Potency [2]: inactive
Potency [3]: inactive
Potency [4]: inactive
Potency [6]: inactive

CCc1ccccc1CC
outcome [1]: inactive
Potency [2]: inactive
Potency [3]: inactive
Potency [4]: inactive
Potency [6]: inactive

C=CC(=O)OCCC(=O)O
outcome [1]: inactive
Potency [2]: inactive
Potency [3]: inactive
Potency [4]: inactive
Potency [6]: inactive

CCNc1cccc(C)c1
outcome [1]: inactive
Potency [2]: inactive
Potency [3]: inactive
Potency [4]: inactive
Potency [6]: inactive

CC(=O)CC(C)(C)O
outcome [1]: inactive
Potency [2]: inactive
Potency [3]: inactive
Potency [4]: inactive
outcome [7]: inactive
Potency [8]: inactive
Potency [9]: inactive
Potency [6]: inactive
outcome [10]: inactive

CC(C)OP(=O)(CP(=O)(OC(C)C)OC(C)C)OC(C)C
outcome [1]: inactive
Potency [3]: inactive
Potency [4]: inactive
Potency [6]: inactive

CCNC(=S)NCC
outcome [1]: inactive
Potency [2]: inactive
Potency [3]: inactive
Potency [4]: inactive
Potency [6]: inactive

CC(C)=CCl
outcome [1]: inactive
Potency [2]: inactive
Potency [3]: 34.8 µM (active) and inactive
Potency [4]: inactive
Potency [6]: inactive

COC(=O)c1cccnc1
outcome [1]: inactive
Potency [2]: inactive
Potency [3]: inactive
Potency [4]: inactive
outcome [7]: inactive
Potency [8]: inactive
Potency [9]: inactive
outcome [10]: inactive

NCCCCCCN
outcome [1]: inactive
Potency [2]: inactive
Potency [3]: inactive
Potency [4]: inactive
Potency [6]: inactive

COc1ccc(C)cc1N
outcome [1]: inactive
Potency [2]: inactive
Potency [3]: inactive
Potency [4]: inactive
outcome [7]: inactive
Potency [8]: inactive
Potency [9]: inactive
outcome [10]: inactive

C[Si]1(C)O[Si](C)(C)O[Si](C)(C)O[Si](C)(C)O1
outcome [1]: inactive
Potency [2]: inactive
Potency [3]: inactive
Potency [4]: inactive
Potency [6]: inactive
